Measured values reported in PubChem BioAssay.
Activity calls are given as the source filed them. Unless noted, the rule behind the calls is not given here.

Key:
[1] = test system: Wnt5a (protein binding on small-molecule microarray); assay: small molecules binding Wnt5a protein – biophysical, small-molecule microarray, 635/667 nm fluorescence, primary screen (AID 1142); conditions: 635 nm fluorescence, higher = more signal;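 note: fluorescence read at 667 nm with signal to noise per printed feature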
[2] = ATP-based viability of Huh7 replicon cells – cell-based, CellTiter-Glo luminescence, basal, 48 h, cytotoxicity control for HCV replication inhibitor project, primary screen (AID 1143); conditions: higher = more signal, called active from +8 up or from −8 down;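 note: Huh7 hepatoma cells carrying a hepatitis C replication reporter with no stimulus; test concentration not given here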
[3] = Pseudomonas biofilm growth suppression – PAO1 strain, BacTiter-Glo luminescence, LB-PBS, primary screen (AID 1144); conditions: P. aeruginosa PAO1 biofilm, 12 h, higher = more signal
[4] = basal CRE-LacZ reporter activity in PC12 – cell-based, unstimulated, primary screen (AID 1145); conditions: no forskolin, luminescence, 4.5 h, higher = more signal, called active from +8 up or from −8 down
[5] = forskolin-driven CRE-LacZ activity in PC12 – cell-based, CRE-LacZ reporter, forskolin-stimulated, primary screen (AID 1146); conditions: luminescence, 4.5 h, higher = more signal, called active from +8 up or from −8 down;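 note: PC12 cells with 6xCRE LacZ reporter stimulated by forskolin 10 µM; beta-galactosidase reporter signal reflecting CREB driven transcription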
[6] = molecular target: Streptavidin (Streptomyces avidinii) (UniProt P22629); assay: compounds binding control protein streptavidin – biophysical, small-molecule microarray, 635/667 nm fluorescence, artefact control for SMM compound annotation, primary screen (AID 1147); conditions: higher = more signal;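 note: signal reflects streptavidin binding to arrayed compounds as a control protein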
[7] = probe aInhba binding on compound microarray – biochemical, small-molecule microarray, 635/667 nm fluorescence, primary screen (AID 1148); conditions: higher = more signal;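 note: score merges 667nm spot fluorescence with signal-to-noise for antibody binding to printed compounds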
Torsin-1A (Homo sapiens) [8] = molecular target: Torsin-1A (Homo sapiens) (UniProt O14656); assay: TOR1A wild-type binding on microarray – cell lysate, small-molecule microarray, lysate, 635/667 nm, primary screen (AID 1149); conditions: COS7 hTOR1A-WT lysate, 635 nm fluorescence, higher = more signal
Torsin-1A (Homo sapiens) [9] = molecular target: Torsin-1A (Homo sapiens) (UniProt O14656); assay: torsin A mutant lysate binding on microarrays – cell lysate, small-molecule microarray, COS7 lysate, 635/667 nm fluorescence, primary screen (AID 1150); conditions: COS7 hTOR1A mutant lysate, 635 nm fluorescence, higher = more signal;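 note: score pools 667 nm emission and signal to noise measuring lysate protein binding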
[10] = test system: Sonic hedgehog protein (Shh); assay: Sonic hedgehog microarray binding compounds – biochemical, small-molecule microarray, 635/667 nm fluorescence, primary screen (AID 1151); conditions: 635 nm fluorescence, higher = more signal;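 note: Shh protein binding to compounds spotted on small-molecule microarray slides; score combines spot fluorescence intensity with signal-to-noise across triplicate slides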

Streptavidin (Streptomyces avidinii), sequence (P22629 whole entry, looked up): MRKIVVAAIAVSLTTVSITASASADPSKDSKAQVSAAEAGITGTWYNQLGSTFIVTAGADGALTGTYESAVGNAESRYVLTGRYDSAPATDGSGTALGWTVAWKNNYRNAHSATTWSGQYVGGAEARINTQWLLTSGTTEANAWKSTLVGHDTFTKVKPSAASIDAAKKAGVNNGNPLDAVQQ
Torsin-1A (Homo sapiens), sequence (O14656 whole entry, looked up): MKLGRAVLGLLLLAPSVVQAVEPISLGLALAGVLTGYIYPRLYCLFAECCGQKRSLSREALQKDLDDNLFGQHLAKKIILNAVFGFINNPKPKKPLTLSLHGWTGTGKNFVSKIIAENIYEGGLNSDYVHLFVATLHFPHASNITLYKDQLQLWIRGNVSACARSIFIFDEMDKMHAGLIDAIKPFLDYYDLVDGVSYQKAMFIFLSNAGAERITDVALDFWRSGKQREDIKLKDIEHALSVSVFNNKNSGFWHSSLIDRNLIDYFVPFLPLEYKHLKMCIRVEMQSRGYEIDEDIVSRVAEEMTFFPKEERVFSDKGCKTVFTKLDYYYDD

| SMILES | composite z-score [1] | z-score [2] | z-score [3] | z-score [4] | z-score [5] | composite z-score [6] | composite z-score [7] | composite z-score (Torsin-1A (Homo sapiens) [8]) | composite z-score (Torsin-1A (Homo sapiens) [9]) | composite z-score [10] |
| --- | --- | --- | --- | --- | --- | --- | --- | --- | --- | --- |
| COc1cccc([C@H]2Oc3ccc(OC)cc3C(=NO[C@@H](C)c3cn([C@H](CO)Cc4ccccc4)nn3)[C@@H]2O)c1 | -0.353 | -0.404 (inactive) | 0.0128 (inactive) | 6.77 (inactive) | 0.661 (inactive) | 0.326 | -0.0986 | -0.44 | -0.137 | -0.243 |
| CON=C[C@@H](C)[C@H](OCc1ccccc1)C(C)C | 0.103 | -1.83 (inactive) | -1.54 (inactive) | 0.987 (inactive) | -0.278 (inactive) | -0.0087 | -0.0963 | 0.537 | -0.253 | 0.224 |
| O=c1n(-c2ccccc2)c(=O)n2n1CC[C@@H]1C(=NOCc3ccccc3)[C@H]3O[C@H]3[C@@H](O)[C@@H]12 | 0.18 | 0.492 (inactive) | 0.251 (inactive) | -0.385 (inactive) | -0.314 (inactive) | -0.445 | -0.0695 | -0.614 | -0.315 | -0.0835 |
| CCc1cc2c(nc1CC)CCN(CCC(C)=NOC[C@H]1O[C@H](c3ccccc3)C=C[C@@H]1Oc1ccc(OC)cc1)C2 | -0.363 | -4.11 (inactive) | -1.57 (inactive) | 5.73 (inactive) | 0.28 (inactive) | 2.21 | -0.0093 | 0.15 | 0.274 | 0.839 |
| CCOC(=O)[C@H](CC(C)C)NC(=O)CCC1CC(OC(=O)NCCc2ccc(F)cc2)CC2(CCCC(COC(=O)NCC3CCCCC3)O2)O1 (stereo not given in full) | 0.0548 | 0.791 (inactive) | 0.239 (inactive) | 0.381 (inactive) | 0.868 (inactive) | 1.42 | -0.148 | -0.0001 | 0.915 | 0.648 |
| CCOC(=O)NN=C1C[C@@H](O)[C@@H](O)[C@@H]2[C@@H]3C(=O)N([C@@H](C)c4ccccc4)C(=O)[C@@H]3CC[C@H]12 | 0.0373 | -0.339 (inactive) | 0.627 (inactive) | -0.115 (inactive) | -0.174 (inactive) | -0.0822 | -0.0131 | 0.834 | 0.522 | 0.127 |
| CCOC(=O)[C@H](CC(C)C)NC(=O)CCC1CC(OC(=O)NCCc2ccc(F)cc2)CC2(CCCC(COC(=O)NCCc3ccccc3OC)O2)O1 (stereo not given in full) | 0.145 | -0.451 (inactive) | -0.256 (inactive) | 1.64 (inactive) | 0.135 (inactive) | 0.805 | -0.0736 | 0.0877 | 0.528 | 0.567 |
| CCOC(=O)CCN1C(=O)[C@H]2[C@H]3[C@H](O)[C@H](O)CC(=NOCc4ccccc4)[C@H]3CC[C@H]2C1=O | 0.14 | 0.223 (inactive) | 1.14 (inactive) | -0.295 (inactive) | -0.21 (inactive) | 0.758 | 0.0805 | -0.296 | -0.522 | -0.212 |
| COC(=O)NCC=Cc1nc(CCCO)co1 | 0.134 | -0.068 (inactive) | 0.633 (inactive) | 0.286 (inactive) | -0.0562 (inactive) | 0.362 | -0.353 | 0.519 | 0.802 | 0.883 |
| CCOC(=O)[C@H](CC(C)C)NC(=O)CCC1CC(OC(=O)NCc2cccc3ccccc23)CC2(CCCC(COC(=O)NCCOC)O2)O1 (stereo not given in full) | 0.238 | -1.3 (inactive) | -0.656 (inactive) | -0.526 (inactive) | 0.389 (inactive) | 0.0772 | 0.119 | -0.114 | 0.753 | 1.03 |
| COc1ccc(O[C@H]2C=C[C@@H](c3ccccc3)O[C@@H]2COC(=O)CCC(C)=NOC(C)CN2CCCc3nc(C)c(C)cc32)cc1 (stereo not given in full) | 0.162 | -0.61 (inactive) | -0.34 (inactive) | 0.448 (inactive) | -0.507 (inactive) | 0.629 | -0.12 | 0.0595 | 0.486 | 1.01 |
| CCOC(=O)[C@H](CC(C)C)NC(=O)CCC1CC(OC(=O)NCc2ccc3c(c2)OCO3)CC2(CCCC(COC(=O)NCCCN3CCCC3=O)O2)O1 (stereo not given in full) | 0.353 | -0.255 (inactive) | -0.767 (inactive) | 0.0167 (inactive) | -0.413 (inactive) | 0.657 | 0.0154 | 0.232 | 0.92 | 1.74 |
| O=C(C=Cc1ccc2c(c1)OCO2)c1ccc(F)cc1 | 0.239 | -1.25 (inactive) | 0.583 (inactive) | 1.28 (inactive) | 0.362 (inactive) | 1.32 | 0.259 | 0.245 | -0.397 | 2.05 |
| COc1ccc(O[C@H]2C=C[C@@H](c3ccccc3)O[C@@H]2COC(=O)CCC(C)=NOC[C@@H](O)[C@H]2O[C@@H]3OC(C)(C)O[C@@H]3[C@H]2O)cc1 | 0.383 | -0.119 (inactive) | -0.108 (inactive) | -1.14 (inactive) | -0.866 (inactive) | 1.15 | -0.0963 | 0.624 | 0.891 | 1.14 |
